Assay results: PubChem BioAssay (NCATS)
Inconclusive results are not listed. Active and inactive are the calls of the source. Unless noted, calls come from the whole dose curve; as a rule, active = well fitted curve in the direction sought with a large enough effect; inconclusive = small, poorly fitted or top-dose-only effect, or another doubt; inactive = no such curve, though single readings can be large; an effect the other way counts as inactive or inconclusive.

Columns and labels:
[1] = target: Glucocorticoid receptor (Homo sapiens) (UniProt P04150); assay: GR-GFP Redistribution (AID 450;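 active = compounds whose dose series gives a full or clear partial fitted curve of increased nuclear translocation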; note: potency is the fitted concentration of half-maximal effect); conditions: U2OS GR-GFP nuclear translocation, laser cytometry, 2 h
[2] = target: Glucocorticoid receptor (Homo sapiens) (UniProt P04150); assay: GR-EFC Redistribution (AID 451; calls by dose curve; note: potency is the fitted concentration of half-maximal effect); conditions: CHO-K1 GR-EFC translocation, beta-gal luminescence, 2 h
In short: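 CHO-K1 cells stably expressing nuclear-localized β-gal enzyme acceptor and GR fused C-terminally to the enzyme donor fragment; ligand-driven nuclear translocation restores β-gal by complementation. Compounds titrated up to 46 uM final, 2 h at 37 °C; luminescence read.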

[3] = target: Mitogen-activated protein kinase 10 (Mus musculus) (UniProt Q61831); assay: JNK3 AlphaScreen Assay (AID 530; active = well fitted curve in either direction with a large enough effect, not every such curve was filed as active;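 note: kinase came from lysate of stimulated human HepG2 cells; signal reports phosphorylation of biotinylated GST-cJun 1-79 at Ser73 with 10 µM ATP; % is set by controls: 0 for no effect and ±100 for the full control effect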); conditions: JNK3 lysate, c-Jun phosphorylation; series mostly up to 25.6 µM
In short: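 JNK3 came from HepG2 lysates pre-activated with IL-1beta and TNF-alpha and phosphorylated biotinylated GST-cJun (1-79) at 10 uM ATP, pH 7.6, room temperature. Compounds were titrated. AlphaScreen signal used anti-phospho-cJun (Ser73) antibody.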

[4] = qHTS Assay for Lipid Storage Modulators (AID 1519; calls by dose curve; for activity change, negative = inhibition: % is set by controls: 0 for no effect and ±100 for the full control effect); conditions: Drosophila S3 cells, BODIPY lipid droplet/cell ratio, laser cytometry, cells loaded with oleic acid; for activity change, negative = inhibition: at 25.7 µM (top of the series)
In short: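 Cells seeded at 5,000 per well were treated with compounds over a concentration series and loaded with oleic acid (400 uM, as added). Lipid droplet fluorescence (488 nm excitation, 500-530 nm channel) was read by laser-scanning cytometry and normalized to 20 uM Triacsin C.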

[5] = target: Ubiquitin carboxyl-terminal hydrolase 1 (Homo sapiens) (UniProt O94782); assay: Inhibitors of USP1/UAF1: Pilot qHTS (AID 504865); conditions: purified USP1/UAF1, Ub-rhodamine cleavage fluorescence; series mostly up to 114 µM;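 note: rhodamine fluorescence freed from ubiquitin-rhodamine substrate followed over time; top concentration of the series differs between compounds; % is set by controls: 0 for no effect and ±100 for the full control effect; nearly all actives have a fitted effect of over 35% in size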
In short: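 USP1/UAF1 complex (1nM) preincubated with compound 15 min at room temperature, then Ub-Rho substrate (150nM final) added. Fluorescence read kinetically at 480/540 nm, 6 reads every 60 seconds. Buffer: 50mM HEPES pH 7.8, 0.5mM EDTA, 0.1 mg/ml BSA, 1mM TCEP, 0.01% Tween-20.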

[6] = target: ATP-dependent 6-phosphofructokinase (Trypanosoma brucei brucei) (UniProt O15648); assay: qHTS Assay to Find Inhibitors of T. brucei phosphofructokinase: hit validation (AID 492961);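 note: luminescence reports ADP formed as PFK phosphorylates fructose-6-phosphate with ATP; % is set by controls: 0 for no effect and ±100 for the full control effect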; conditions: T. brucei PFK, ADP-Glo luminescence; series mostly up to 24.3 µM
In short: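 Percent activity derived from corrected luminescence, normalized between 0x and 1x enzyme controls, then fitted to concentration-response curves. Conditions: 1.25 nM PFK, 0.1 mM ATP, 0.5 mM F6P, 45 min RT.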

3D7 = assay: qHTS profiling for inhibitors of Plasmodium falciparum proliferation (AID 504749); note: nearly all actives have a fitted effect of over 60% in size; note: potency is the fitted concentration of half-maximal effect;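 for activity, negative = inhibition: 0% = DMSO vehicle and full inhibition = artemisinin control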; conditions: P. falciparum in erythrocytes, SYBR Green DNA, 72 h; series mostly up to 12.8 µM
In short: (§1)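 P. falciparum-infected erythrocytes (0.3% parasitemia, 2.5% hematocrit final) were exposed to compounds for 72 h at 37 C in 5% CO2, then lysed with SYBR Green buffer overnight at room temperature; parasite DNA fluorescence was normalized to artemisinin and DMSO controls.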

AS120 = assay: as above; conditions: P. falciparum in erythrocytes, SYBR Green DNA, 72 h; series mostly up to 12.8 µM
In short: as §1

C2A = assay: as above; conditions: P. falciparum in erythrocytes, SYBR Green DNA, 72 h; series mostly up to 12.8 µM
In short: as §1

CP217 = assay: as above; conditions: P. falciparum in erythrocytes, SYBR Green DNA, 72 h; series mostly up to 12.8 µM
In short: as §1

CP237 = assay: as above; conditions: P. falciparum in erythrocytes, SYBR Green DNA, 72 h; series mostly up to 12.8 µM
In short: as §1

CP238 = assay: as above; conditions: P. falciparum in erythrocytes, SYBR Green DNA, 72 h; series mostly up to 12.8 µM
In short: as §1

CP252 = assay: as above; conditions: P. falciparum in erythrocytes, SYBR Green DNA, 72 h; series mostly up to 12.8 µM
In short: as §1

CP262 = assay: as above; conditions: P. falciparum in erythrocytes, SYBR Green DNA, 72 h; series mostly up to 12.8 µM
In short: as §1

CP269 = assay: as above; conditions: P. falciparum in erythrocytes, SYBR Green DNA, 72 h; series mostly up to 12.8 µM
In short: as §1

CP297 = assay: as above; conditions: P. falciparum in erythrocytes, SYBR Green DNA, 72 h; series mostly up to 12.8 µM
In short: as §1

ECU = assay: as above; conditions: P. falciparum in erythrocytes, SYBR Green DNA, 72 h; series mostly up to 12.8 µM
In short: as §1

PAD = assay: as above; conditions: P. falciparum in erythrocytes, SYBR Green DNA, 72 h; series mostly up to 12.8 µM
In short: as §1

[7] = as above; conditions: P. falciparum in erythrocytes, SYBR Green DNA, 72 h
In short: as §1

SC27B = assay: as above; conditions: P. falciparum in erythrocytes, SYBR Green DNA, 72 h; series mostly up to 12.8 µM
In short: as §1

[8] = measured here: cell count channel max response
[9] = measured here: lipid channel max response
[10] = at 12.8 µM (top of the series), parasite line A
[11] = at 12.8 µM (top of the series), parasite line B
[12] = at 28.7 µM (top of the series), parasite line A
[13] = at 28.7 µM (top of the series), parasite line B

Sequence of Glucocorticoid receptor (Homo sapiens) (P04150 whole entry, looked up, the tested form may be a part): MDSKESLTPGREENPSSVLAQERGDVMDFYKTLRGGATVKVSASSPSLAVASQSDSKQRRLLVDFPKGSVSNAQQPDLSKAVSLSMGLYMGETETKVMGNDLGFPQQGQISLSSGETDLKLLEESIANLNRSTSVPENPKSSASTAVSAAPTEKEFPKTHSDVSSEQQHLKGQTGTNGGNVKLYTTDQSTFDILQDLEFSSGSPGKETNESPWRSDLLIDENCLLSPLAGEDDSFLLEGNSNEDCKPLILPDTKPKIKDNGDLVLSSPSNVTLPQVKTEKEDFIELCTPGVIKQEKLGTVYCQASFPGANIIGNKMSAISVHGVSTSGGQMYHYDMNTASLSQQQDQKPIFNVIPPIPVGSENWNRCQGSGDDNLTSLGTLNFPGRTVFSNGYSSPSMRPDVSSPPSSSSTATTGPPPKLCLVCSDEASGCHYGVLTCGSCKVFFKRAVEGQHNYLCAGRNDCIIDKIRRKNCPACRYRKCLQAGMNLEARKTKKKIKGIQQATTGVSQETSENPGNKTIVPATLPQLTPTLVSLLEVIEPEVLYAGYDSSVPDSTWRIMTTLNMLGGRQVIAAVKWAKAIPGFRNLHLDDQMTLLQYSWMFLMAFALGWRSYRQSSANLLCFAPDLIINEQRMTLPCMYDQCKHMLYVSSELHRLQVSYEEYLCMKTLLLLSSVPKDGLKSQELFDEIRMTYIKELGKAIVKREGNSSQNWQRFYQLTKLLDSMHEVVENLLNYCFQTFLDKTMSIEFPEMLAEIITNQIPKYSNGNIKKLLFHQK
Sequence of ATP-dependent 6-phosphofructokinase (Trypanosoma brucei brucei) (O15648 whole entry, looked up): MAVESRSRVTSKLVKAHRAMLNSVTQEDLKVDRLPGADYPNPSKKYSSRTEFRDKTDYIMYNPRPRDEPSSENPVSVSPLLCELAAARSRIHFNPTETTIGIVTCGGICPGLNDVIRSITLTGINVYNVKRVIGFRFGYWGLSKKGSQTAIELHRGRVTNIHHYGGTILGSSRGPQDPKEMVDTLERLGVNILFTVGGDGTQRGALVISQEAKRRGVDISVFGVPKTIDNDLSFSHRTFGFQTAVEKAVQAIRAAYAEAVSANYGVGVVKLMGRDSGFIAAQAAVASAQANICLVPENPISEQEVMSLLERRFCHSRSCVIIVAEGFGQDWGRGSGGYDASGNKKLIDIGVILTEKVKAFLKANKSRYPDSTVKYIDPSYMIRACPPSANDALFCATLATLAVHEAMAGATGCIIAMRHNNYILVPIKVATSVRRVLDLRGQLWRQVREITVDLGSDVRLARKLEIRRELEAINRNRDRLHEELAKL
Sequence of Ubiquitin carboxyl-terminal hydrolase 1 (Homo sapiens) (O94782 whole entry, looked up): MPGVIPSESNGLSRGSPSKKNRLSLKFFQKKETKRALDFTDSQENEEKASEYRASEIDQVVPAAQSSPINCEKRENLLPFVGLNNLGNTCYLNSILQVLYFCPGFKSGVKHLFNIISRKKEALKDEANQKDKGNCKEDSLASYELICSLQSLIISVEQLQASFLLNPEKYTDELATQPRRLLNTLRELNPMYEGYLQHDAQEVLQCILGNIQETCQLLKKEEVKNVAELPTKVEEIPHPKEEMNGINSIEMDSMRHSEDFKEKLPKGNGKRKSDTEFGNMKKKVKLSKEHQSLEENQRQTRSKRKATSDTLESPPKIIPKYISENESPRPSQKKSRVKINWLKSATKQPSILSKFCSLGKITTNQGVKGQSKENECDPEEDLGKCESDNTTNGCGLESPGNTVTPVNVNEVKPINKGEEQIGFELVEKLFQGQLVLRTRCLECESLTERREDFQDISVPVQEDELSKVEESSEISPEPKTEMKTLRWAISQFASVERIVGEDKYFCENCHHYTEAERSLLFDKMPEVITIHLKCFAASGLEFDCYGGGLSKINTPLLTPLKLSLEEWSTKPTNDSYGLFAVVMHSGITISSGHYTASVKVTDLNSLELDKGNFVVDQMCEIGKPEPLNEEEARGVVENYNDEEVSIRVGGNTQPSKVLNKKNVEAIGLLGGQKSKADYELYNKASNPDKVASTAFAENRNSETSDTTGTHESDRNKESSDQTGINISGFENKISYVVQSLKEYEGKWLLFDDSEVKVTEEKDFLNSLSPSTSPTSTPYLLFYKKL

C[C@@]1(O)CCOC(=O)C1
-3.45%: max response [4, 8]
inactive: Potency [1] > 20.6 µM | Potency [2] > 20.6 µM | Potency [3] | activity change, negative = inhibition [4] -1.74% | Potency [5]
-5.01%: max response [4, 9]

C[C@H](CCC(=O)O)[C@H]1CC[C@@H]2[C@@H]3[C@@H](O)C[C@H]4C[C@@H](O)CC[C@@]4(C)[C@H]3CC[C@@]21C
inactive: Potency [3] | activity change, negative = inhibition [4] -0.554% | outcome [6] | Potency [5] | Potency (3D7) | Potency (AS120) | Potency (C2A) | Potency (CP217) | Potency (CP237) | Potency (CP238) | Potency (CP252) | Potency (CP262) | Potency (CP269) | Potency (CP297) | Potency (ECU) | Potency (PAD)
-0.386%: max response [4, 9]
-2.48%: max response [4, 8]

CC#C[C@@]1(O)CC[C@H]2[C@@H]3CCC4=CC(=O)CCC4=C3[C@H](c3ccc(N(C)C)cc3)C[C@]21C
-7.59%: max response [4, 8]
inactive: activity change, negative = inhibition [4] 0.174%
-5.96%: max response [4, 9]

COc1cc(OC)c2c(c1Cl)O[C@@]1(C2=O)[C@H](C)CC(=O)C[C@@H]1OC
inactive: Potency [1] > 20.6 µM | Potency [2] > 20.6 µM | Potency [3] | activity change, negative = inhibition [4] -1.85% | Potency [5]
-13.8%: max response [4, 8]
-15.1%: max response [4, 9]

CC(C)(C)NC[C@@H](O)COc1ccccc1C1CCCC1
inactive: Potency [2] > 20.6 µM | Potency [3] | activity change, negative = inhibition [4] 1.2% | outcome [6] | Potency [5]
-12.5%: max response [4, 9]
active: Potency [1] 4.85 µM | Potency ([7]; parasite line B) 3.16 µM | Potency (AS120) 3.98 µM | Potency (CP217) 3.16 µM | Potency (CP237) 3.55 µM | Potency (CP238) 3.16 µM | Potency (CP252) 3.16 µM | Potency (CP269) 5.73 µM | Potency (CP297) 7.21 µM | Potency (ECU) 3.55 µM | Potency (PAD) 3.16 µM | Potency (SC27B) 3.55 µM
-14.9%: max response [4, 8]

NC(=O)c1cc[n+](CC2=C(C(=O)[O-])N3C(=O)[C@@H](NC(=O)Cc4cccs4)[C@@H]3SC2)cc1
-16.9%: max response [4, 9]
-15%: max response [4, 8]
inactive: Potency [3] | activity change, negative = inhibition [4] -1.16% | outcome [6] | Potency [5] | activity, negative = inhibition [7, 10] -3.3% | activity, negative = inhibition [7, 11] 1.86% | Potency (3D7) | Potency (AS120) | Potency (C2A) | Potency (CP217) | Potency (CP237) | Potency (CP238) | Potency (CP252) | Potency (CP262) | Potency (CP269) | Potency (CP297) | Potency (ECU) | Potency (PAD) | Potency (SC27B)

c1ccc2c(c1)CCC[C@@H]2C1=NCCN1
6.92%: max response [4, 9]
4.77%: max response [4, 8]
inactive: Potency [3] | activity change, negative = inhibition [4] 1.29% | outcome [6] | Potency [5] | activity, negative = inhibition [7, 12] 13.7% | activity, negative = inhibition [7, 13] -0.664% | Potency (3D7) | Potency (AS120) | Potency (C2A) | Potency (CP217) | Potency (CP237) | Potency (CP238) | Potency (CP252) | Potency (CP262) | Potency (CP269) | Potency (CP297) | Potency (ECU) | Potency (PAD) | Potency (SC27B)

CN(C)CCOC(=O)[C@@H](c1ccccc1)C1(O)CCCC1
2.88%: max response [4, 8]
1.92%: max response [4, 9]
active: Potency (CP237) 8.91 µM
inactive: Potency [1] > 20.6 µM | Potency [2] > 20.6 µM | Potency [3] | activity change, negative = inhibition [4] -1.19% | outcome [6] | Potency [5] | activity, negative = inhibition [7, 12] 22.6% | activity, negative = inhibition [7, 13] 8.77% | Potency (3D7) | Potency (AS120) | Potency (C2A) | Potency (CP217) | Potency (CP238) | Potency (CP252) | Potency (CP262) | Potency (CP269) | Potency (ECU) | Potency (PAD) | Potency (SC27B)

OCCOCCN1CCN([C@@H](c2ccccc2)c2ccc(Cl)cc2)CC1
inactive: Potency [3] | activity change, negative = inhibition [4] -0.885% | Potency [5]
8.41%: max response [4, 8]
6.93%: max response [4, 9]

CC(=O)S[C@H]1CC2=CC(=O)CC[C@@]2(C)[C@H]2CC[C@@]3(C)[C@H](CC[C@]34CCC(=O)O4)[C@@H]12
inactive: Potency [2] > 20.6 µM | Potency [3] | activity change, negative = inhibition [4] -7.24% | Potency [5]
-20.4%: max response [4, 8] | max response [4, 9]
active: Potency [1] 2.45 µM

Clc1ccc([C@H](Cn2ccnc2)OCc2c(Cl)cccc2Cl)c(Cl)c1
-21.7%: max response [4, 9]
inactive: Potency [1] > 20.6 µM | Potency [2] > 20.6 µM | Potency [3] | activity change, negative = inhibition [4] -0.836% | outcome [6]
active: Potency ([7]; parasite line B) 3.16 µM | Potency (3D7) 2.51 µM | Potency (AS120) 1.26 µM | Potency (CP217) 2.24 µM | Potency (CP237) 3.16 µM | Potency (CP238) 3.55 µM | Potency (CP252) 3.16 µM | Potency (ECU) 1.78 µM | Potency (PAD) 3.55 µM | Potency (SC27B) 1.58 µM
-18.9%: max response [4, 8]

Cc1ccsc1/C=C\C1=NCCCN1C
-9.18%: max response [4, 8]
inactive: Potency [1] > 20.6 µM | Potency [2] > 20.6 µM | Potency [3] | activity change, negative = inhibition [4] -1.64% | outcome [6] | activity, negative = inhibition [7, 10] 10.5% | activity, negative = inhibition [7, 11] 9.61% | Potency (3D7) | Potency (AS120) | Potency (C2A) | Potency (CP217) | Potency (CP237) | Potency (CP238) | Potency (CP252) | Potency (CP262) | Potency (CP269) | Potency (CP297) | Potency (ECU) | Potency (PAD) | Potency (SC27B)
-10.2%: max response [4, 9]
